Laboratory results: article PMC7826789 (International Journal of Molecular Sciences, 2021)

What was measured:
Conditions in all cases: Compound Concentration (nM):1000
[1] = tested on: FGFR3
[2] = tested on: FGFR4
[3] = tested on: FGR
[4] = tested on: FLT1
[5] = tested on: FLT3(D835H)
[6] = tested on: FLT3(D835V)
[7] = tested on: FLT3(D835Y)
[8] = tested on: FLT3(ITD)
[9] = tested on: FLT3(ITD,D835V)
[10] = tested on: FLT3(ITD,F691L)
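Further: KINOMEscan scanMAX binding as percent activity remaining versus control; lower means stronger binding.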

Row | SMILES | Percent Control [1] | Percent Control [2] | Percent Control [3] | Percent Control [4] | Percent Control [5] | Percent Control [6] | Percent Control [7] | Percent Control [8] | Percent Control [9] | Percent Control [10]
1 | CC1=C(C(=O)Nc2ccc3[nH]ncc3c2)C(c2ccc3ccccc3c2)CC(=O)N1 (centres unmarked) [GSK270822A] | 73% | 58% | 76% | 89% | 94% | 65% | 78% | 100% | 73% | 79%
2 | Cc1cc(O)cc(C)c1/C=C/c1cncc(C(N)=O)c1 [GW435821X] | 100% | 100% | 64% | 100% | 77% | 31% | 75% | 100% | 100% | 100%
3 | COc1cc(N2CCN(C(C)C)CC2)ccc1Nc1nc(Nc2ccc(F)cc2C(=O)NC[C@@H](O)CO)c2cc[nH]c2n1 [GSK1392956A] | 97% | 95% | 81% | 94% | 100% | 69% | 68% | 88% | 79% | 40%
4 | Cl.O=C(Nc1ccc(Oc2ccc3[nH]c(NC(=O)c4ccccc4)nc3c2)cc1)Nc1cc(C(F)(F)F)ccc1F [GW709042A] | 100% | 100% | 82% | 5.1% | 2.8% | 28% | 14% | 3.7% | 95% | 56%
5 | COc1cc(C)c(N(C)C(=O)CN(C)C)cc1Nc1nc(Nc2cccc(F)c2C(N)=O)c2cc[nH]c2n1 [GSK2219385] | 78% | 96% | 100% | 96% | 85% | 76% | 91% | 82% | 88% | 100%
6 | C[C@@H](Oc1cc(-n2cnc3ccc(OC4CCN(C)CC4)cc32)sc1C(N)=O)c1ccccc1Cl [GSK579289A] | 86% | 79% | 91% | 75% | 9.4% | 0% | 38% | 38% | 15% | 8.2%
7 | NS(=O)(=O)c1ccc(N/N=C2\C(=O)Nc3ccc(C(=O)NCc4ccncc4)cc32)cc1 [GW300657X] | 82% | 100% | 100% | 80% | 52% | 0% | 46% | 64% | 0.6% | 17%
8 | Cl.O=S1CCN(Cc2ccc(-c3ccc4ncnc(Nc5ccc(OCc6ccccc6)c(F)c5)c4c3)o2)CC1 [GW576924A] | 100% | 100% | 100% | 100% | 100% | 99% | 83% | 100% | 100% | 100%
9 | COc1ccccc1-c1cc(/C=C2\C(=O)Nc3ncc(Br)cc32)cc(Br)c1O [GW442130X] | 100% | 100% | 100% | 100% | 86% | 73% | 40% | 100% | 92% | 100%
10 | COc1ccc2[nH]c3c4[nH]c5ccc(OC)cc5c4c4c(c3c2c1)C(=O)NC4=O [GW296115X] | 93% | 85% | 68% | 79% | 12% | 4% | 16% | 2.1% | 0% | 3.6%
11 | O=C(Nc1n[nH]c2nc(-c3ccc(O)cc3)c(Br)cc12)C1CC1 [SB-725317] | 100% | 100% | 100% | 89% | 29% | 2.9% | 33% | 68% | 35% | 37%
12 | NS(=O)(=O)c1ccc(N/N=C2\C(=O)Nc3ccc(Cl)cc32)cc1 [GW280670X] | 100% | 100% | 100% | 100% | 83% | 31% | 100% | 59% | 60% | 36%
13 | COc1ccc2cc(-c3c(-c4ccncc4)nc(-c4ccc(S(C)(=O)=O)cc4C)n3C)ccc2c1 [SB-633825] | 76% | 85% | 63% | 100% | 79% | 74% | 99% | 100% | 80% | 81%
14 | COc1cc(C=NNc2ncnc3c2cnn3-c2ccccc2)ccc1O [GW513184X] | 100% | 100% | 80% | 100% | 12% | 3% | 9.4% | 30% | 16% | 46%
15 | CCc1ccc(Oc2nccc(-c3c(-c4ccc(F)cc4)ncn3C3CCNCC3)n2)cc1 [SB-242719] | 100% | 91% | 87% | 100% | 88% | 100% | 100% | 99% | 89% | 93%
16 | Cl.c1ccc(Cc2nc3ccc(Nc4ncnc5ccccc45)cc3[nH]2)cc1 [GR269666A] | 100% | 100% | 100% | 100% | 100% | 83% | 97% | 100% | 100% | 100%
17 | COc1cccc(-n2ncc3c(N/N=C/c4ccncc4)ncnc32)c1 [GW784752X] | 100% | 100% | 72% | 100% | 22% | 4% | 48% | 67% | 10% | 55%
18 | COc1ccc(COc2ccc(Cc3cnc(N)nc3N)cc2OC)cc1 [GW632580X] | 95% | 98% | 81% | 98% | 100% | 100% | 81% | 87% | 100% | 99%
19 | COc1cc2ncnc(Nc3ccc4c(cnn4Cc4ccccc4)c3)c2cc1OC.Cl [GW282449A] | 100% | 100% | 68% | 100% | 68% | 34% | 83% | 96% | 90% | 100%
20 | Cl.O=C(O[C@H]1CN[C@H](C#Cc2cc3ncnc(Nc4ccc5c(cnn5Cc5ccccc5)c4)c3s2)C1)N1CCOCC1 [GSK200398A] | 100% | 89% | 96% | 99% | 96% | 87% | 89% | 98% | 88% | 92%
21 | Cl.O=C(Nc1ccc(Oc2ccc3[nH]c(NC(=O)c4ccco4)nc3c2)cc1)Nc1cc(C(F)(F)F)ccc1F [GW683134A] | 84% | 100% | 91% | 3.2% | 0.4% | 13% | 9.8% | 3.7% | 96% | 39%
22 | COc1cc2ncn(-c3cc(O[C@H](C)c4ccccc4Cl)c(C(N)=O)s3)c2cc1OC [GSK237701A] | 57% | 100% | 67% | 69% | 11% | 0% | 28% | 33% | 5.9% | 21%
23 | COc1cccc(-c2c[nH]c3c(N/N=C/c4ccncc4)ncnc23)c1 [GW814408X] | 100% | 100% | 43% | 83% | 27% | 7.5% | 16% | 21% | 3.9% | 43%
24 | CC(C)COC(=O)c1ccc2c(c1)/C(=C/Nc1ccc(S(N)(=O)=O)cc1)C(=O)N2 [GW416981X] | 100% | 100% | 99% | 83% | 1.6% | 0% | 1.1% | 3% | 0% | 0%
25 | CN(C)CCNC(=O)Nc1ccc(N(C)c2ccnc(Nc3ccc(CS(C)(=O)=O)cc3)n2)cc1.Cl [GW830900A] | 100% | 100% | 100% | 61% | 32% | 6.3% | 35% | 8.3% | 22% | 19%
26 | Nc1ncnc2occ(-c3ccc(NC(=O)Nc4cc(C(F)(F)F)ccc4F)cc3)c12 [GW770249X] | 77% | 69% | 100% | 2.9% | 0.9% | 4.1% | 11% | 2.9% | 52% | 27%
27 | CN1CCN(C(=O)c2ccc(NC(=O)Nc3ccc(N(C)c4ccnc(Nc5ccc(CS(C)(=O)=O)cc5)n4)cc3)cc2)CC1.Cl [GW830263A] | 100% | 100% | 57% | 0.4% | 0.8% | 1.2% | 5.3% | 0.3% | 8.9% | 6.8%
28 | CC1=C(C(=O)Nc2ccc3[nH]ncc3c2)C(c2ccc(Cl)c(Cl)c2)CC(=O)N1 (centres unmarked) [GSK299115A] | 84% | 57% | 86% | 100% | 100% | 75% | 87% | 100% | 80% | 94%
29 | C/C(Nc1ccc(S(N)(=O)=O)cc1)=C1/C(=O)Nc2ccccc21 [GW335962X] | 97% | 100% | 78% | 100% | 87% | 0.3% | 76% | 100% | 0.8% | 3%
